Bioassay records deposited in PubChem BioAssay by National Center for Advancing Translational Sciences (NCATS).
In the library only some 8.3% were active in any assay of this set; here they are far more common.
LASV entry inh: Lassa virus entry inhibition; Lassa virus pseudotype entry inhibition, cell reporter; Potency, µM (highest dose often 37.9 µM), without a hit: at the top dose activity change, negative = inhibition, usual class: inhibitors; 300,000 tested, 1.2% active; AID 540256; calls by dose curve; tested in HEK293 cells; also: potency is read from the fitted curve at half-maximal effect; nearly all actives have a fitted effect of over 50% in size
Giardia FBPA inh: inhibitors of Giardia lamblia fructose-1,6-bisphosphate aldolase. A8B2U2. purified Giardia FBPA. Potency, µM (titrated, usually from 59.6 µM), inactives show top-dose activity, negative = inhibition, usual class: inhibitors. 290,000 tested, 0.71% active. AID 2451; also: potency is read from the fitted curve at half-maximal effect; nearly all actives have a fitted effect of over 55% in size
Target sequence (A8B2U2 whole entry, looked up): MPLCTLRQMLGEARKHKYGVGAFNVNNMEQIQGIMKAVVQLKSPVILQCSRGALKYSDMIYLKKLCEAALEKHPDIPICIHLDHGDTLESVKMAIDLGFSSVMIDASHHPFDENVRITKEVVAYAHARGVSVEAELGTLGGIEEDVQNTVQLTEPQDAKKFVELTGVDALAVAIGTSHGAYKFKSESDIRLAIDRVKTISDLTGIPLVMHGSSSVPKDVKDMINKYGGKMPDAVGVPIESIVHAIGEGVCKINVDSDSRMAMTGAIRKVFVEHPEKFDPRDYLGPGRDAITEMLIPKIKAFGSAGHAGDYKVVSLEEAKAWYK
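40 nM FBPA preincubated 10 min at RT with compound (up to 57.5 uM final), then substrate plus GAPDH/TPI/NAD/arsenate coupling and diaphorase/resazurin added. Fluorescence read after 20 min at RT, 525/598 nm.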
Marburg entry inh: blocks Marburg virus binding to or entry into cells; Marburg virus pseudotyped entry inhibition, cell reporter; Potency, µM (top dose mostly 37.8 µM), for inactives: top-dose activity change, negative = inhibition, most hits filed as inhibitors; 300,000 tested, 1.8% active; AID 540276; calls by dose curve; tested in HEK293 cells; also: potency is read from the fitted curve at half-maximal effect
HCMV inh: inhibitors of human cytomegalovirus; HFF cells, HCMV-luciferase reporter, 72 h; hits give low values; activity change, negative = inhibition, % at 57.5 µM; 410,000 tested, 4.5% active; in the data active = activity change below about -60%; inconclusive = no clear call, values can overlap the other calls; inactive = above about -39%
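Steps: HFFs plated, 16 h 37C; compounds added; HCMV-luciferase added to MOI 1 PFU/cell; 72 h 37C; OneGlo reagent, 5 min room temperature; luminescence read, normalized to controls.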
FMDV antiviral: blocks foot and mouth disease virus | FMDV antiviral cell-based qHTS | Potency, µM (titrated, usually from 57.9 µM), for inactives: at the top dose activity change, negative = inhibition, hits mostly inhibitors | 410,000 tested, 1.2% active | AID 1159524; calls by dose curve; tested in HEK293T cells; also: read-out not given here; potency is read from the fitted curve at half-maximal effect; nearly all actives have a fitted effect of over 45% in size
HCV inhibitor: blocks hepatitis C virus. Huh7.5.1 HCVcc-Cre infection, luciferase reporter, 44 h. 340,000 tested, 3.4% active. Potency, µM (top dose mostly 41.8 µM), inactives show top-dose activity change, negative = inhibition, hits mostly inhibitors; also: potency is read from the fitted curve at half-maximal effect
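Cells (1,000/well) were plated 4 h before compound, then infected with HCVcc-Cre virus (~0.5 moi). After 44 h further culture, infection was read as luciferase luminescence following a 15 min substrate incubation at room temperature.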
Starred values were filed as active, the others as inactive; ! = not active in a repeat; [ ] = dose if it differs, or a comment. Unless noted, calls follow the shape of the dose curve; as a rule, active = well fitted curve in the direction sought with a large enough effect; inconclusive = small, poorly fitted or top-dose-only effect, or another doubt; inactive = no such curve, though single readings can be large; an effect the other way counts as inactive or inconclusive. % is scaled to controls: 0 for no effect and ±100 for the full control effect.

`COc1cccc(CN2CCN(Cc3ccccc3C(F)(F)F)CC2)c1` gave LASV entry inh -8%[46.1 µM], Giardia FBPA inh inconclusive, Marburg entry inh inconclusive, HCMV inh 10, FMDV antiviral -22% and HCV inhibitor 29%.
For OC(c1ccc(F)cc1)c1nc(-c2ccccc2)cs1 (centres undefined) the results were HCMV inh 48 and FMDV antiviral 48%.
`COc1cc(NC(=O)c2ccc(C)cc2)c(OC)cc1NC(=O)CN1CCCCC1` gave LASV entry inh -2%, Giardia FBPA inh -4%, Marburg entry inh -13%, HCMV inh 0, FMDV antiviral -16% and HCV inhibitor inconclusive.
For CN(C)C(=O)c1ccc(-c2cncnc2NCc2cccnc2)cc1 the results were Giardia FBPA inh 7% and FMDV antiviral 15%.
CCOc1ccc(-c2nc(N)ncc2-c2ccc(Cl)cc2)c(O)c1 was read as Giardia FBPA inh 3%, HCMV inh inconclusive, FMDV antiviral -26% and HCV inhibitor inconclusive.
For Cc1cccc(N2CCC(N3CCN(C4CCCCC4)C(CCO)C3)CC2)c1C (centres undefined) the results were LASV entry inh 6%[46.1 µM], Giardia FBPA inh inconclusive, Marburg entry inh inconclusive, HCMV inh -75*, FMDV antiviral inconclusive and HCV inhibitor inconclusive.
For CCCc1noc(-c2ccc(NCc3ccc(C)cc3)c([N+](=O)[O-])c2)n1 the results were LASV entry inh 4%[46.1 µM], Marburg entry inh -1%[46.1 µM], HCMV inh -4 and FMDV antiviral -21%.
O=c1oc2ccccc2c2c1nnn2CCO was read as LASV entry inh 9%, Giardia FBPA inh -1%, Marburg entry inh 18%[46.1 µM], HCMV inh -63*, FMDV antiviral -12% and HCV inhibitor 20%.
`COc1ccc(-c2cc(C(F)F)nc(-n3nc(C)cc3C)n2)cc1` gave LASV entry inh -7%, Giardia FBPA inh -3%, Marburg entry inh -2%, HCMV inh -25, FMDV antiviral -30% and HCV inhibitor inconclusive.
Screening CN(CC(=O)Nc1ccc(Cl)c(C(F)(F)F)c1)C(=O)C1CCC1 returned LASV entry inh 4%, Marburg entry inh -6%, HCMV inh -24, FMDV antiviral -13% and HCV inhibitor inconclusive.
CCn1nc(C)c2c(-c3ccccc3)cc(=O)n(C(C)C(=O)Nc3ccc(OC)c(OC)c3)c21 (centres undefined) was read as LASV entry inh -7%[46.1 µM], HCMV inh 2 and FMDV antiviral -24%.
Screening Cc1ccc(-n2[nH]c(C)c(/C=N/Nc3ccc([N+](=O)[O-])cc3[N+](=O)[O-])c2=O)cc1C returned LASV entry inh inconclusive, Giardia FBPA inh 13%, Marburg entry inh 3%, HCMV inh -40, FMDV antiviral 10µM* and HCV inhibitor -13%.
`CC(C)c1cnc2c(c1SCC(=O)NCc1ccccc1Cl)c(=O)n(C)c(=O)n2C` gave LASV entry inh -16%[46.1 µM], HCMV inh -19 and FMDV antiviral 7%.
Screening COc1ccc(-c2c(C)nn3c(-c4ccccc4)cc(C)nc23)cc1OC returned LASV entry inh -1%[46.1 µM], Marburg entry inh -2%[46.1 µM], HCMV inh -17 and FMDV antiviral inconclusive.
For Cc1ccccc1NC(=O)CCCSc1nc2ccccc2s1 the results were LASV entry inh -17%, Giardia FBPA inh -9%, Marburg entry inh 2%, HCMV inh -9, FMDV antiviral 0% and HCV inhibitor -24%.
Screening COc1ccc(-c2sc3cc4c(cc3c2C#CC2(O)CCCCC2)OCO4)cc1 returned HCMV inh 4, FMDV antiviral -17% and HCV inhibitor 1.6µM*.
Screening O=C(NCc1cccc(Cl)c1)c1cccn1-c1nnc(N2CCCC2)s1 returned LASV entry inh -14%[46.1 µM], HCMV inh inconclusive and FMDV antiviral 13%.
Screening O=C(CN1CCC(n2nnc3cc(F)ccc32)CC1)Nc1ccccc1N1CCOCC1 returned LASV entry inh -3%, Giardia FBPA inh 4%, Marburg entry inh 13µM*!, HCMV inh inconclusive, FMDV antiviral inconclusive and HCV inhibitor -9%.
For CC(C)CCNC(=O)C(C)N(Cc1ccc(F)cc1)C(=O)c1ccc(CN2CCCCC2)o1 (centres undefined) the results were LASV entry inh -9%, Giardia FBPA inh 3%, Marburg entry inh -6%, HCMV inh 1, FMDV antiviral -24% and HCV inhibitor -27%.
`Cc1cccc(-c2ccc3ncnc(NCc4cccs4)c3c2)c1` gave HCMV inh -76* and FMDV antiviral 25µM*.
O=C(Nc1ccc(-c2csc(-c3ccccc3)n2)cc1)c1ccccc1Cl was read as LASV entry inh -18%, Marburg entry inh inconclusive, HCMV inh -67* and HCV inhibitor inconclusive.
Screening O=P(O)(O)CCCl returned Giardia FBPA inh -1%.
For N#C/C(=C\c1ccc([N+](=O)[O-])o1)c1nc2ccccc2[nH]1 the results were Giardia FBPA inh -4%, Marburg entry inh -1%, HCMV inh -94*, FMDV antiviral 25µM* and HCV inhibitor inconclusive.
`COC(=O)[C@@]1(C#N)CC(=O)N([C@@H](CO)c2ccccc2)[C@H]1c1ccccc1` gave HCMV inh -6.
For Cc1cccc(NC(=S)N2CCN(c3ccccn3)CC2)c1 the results were Giardia FBPA inh -11%, HCMV inh -7, FMDV antiviral 3% and HCV inhibitor -10%.
COc1ccc(OC)c(NC(=O)COC(=O)/C=C/c2c(C)nn(C3CCS(=O)(=O)C3)c2Cl)c1 (centres undefined) was read as LASV entry inh -2%, Giardia FBPA inh -8%, Marburg entry inh -6%, HCMV inh -15, FMDV antiviral 0% and HCV inhibitor -22%.
`CCOc1ccc(-n2nc(CO)c(C(=O)NCc3cccs3)n2)cc1` gave LASV entry inh inconclusive, Marburg entry inh 3%[46.1 µM], HCMV inh -15 and FMDV antiviral 7%.
For O=C(CN1CCC(C(=O)c2ccc(F)cc2)CC1)Nc1ccc(F)cc1 the results were LASV entry inh inconclusive, Giardia FBPA inh 2%, Marburg entry inh inconclusive, HCMV inh -23, FMDV antiviral inconclusive and HCV inhibitor 10µM*.
Screening CCn1c(SCc2ccc(F)cc2)nc2c(c1=O)SCC2 returned LASV entry inh -12%, Giardia FBPA inh 8%, Marburg entry inh inconclusive, HCMV inh -23, FMDV antiviral -15% and HCV inhibitor 11%.
`O=C(CSc1nc(-c2ccccc2)nn1C(=O)c1ccccc1)Nc1cccc([N+](=O)[O-])c1` gave LASV entry inh inconclusive, Giardia FBPA inh -9%, Marburg entry inh -2%, HCMV inh 50, FMDV antiviral inconclusive and HCV inhibitor 25µM*.
Screening COc1ccccc1CN(Cc1cc2cc(C)cc(C)c2[nH]c1=O)Cc1nnnn1CC1CCCO1 (centres undefined) returned LASV entry inh inconclusive, Giardia FBPA inh 0%, Marburg entry inh 10µM*, HCMV inh 7 and HCV inhibitor -21%.
